# Compound activity as filed in PubChem BioAssay.
# hcDAF-12 act: H. contortus DAF-12 activation, primary screen. HEK293 hcDAF-12 lit1-tk-luc reporter, luminescence; 0% DMSO, 100% Δ7-dafachronic acid. activation, % at 6.8 µM. hit rate 1.4% among 370,000. AID 652067;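 active = activation above the mean of all tested compounds plus 3 SD, cut at about 5.5% in these data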
# ssDAF-12 act: S. stercoralis DAF-12 activation, primary screen | activation, % at 6.8 µM | AID 652126 | HEK293 ssDAF-12/GRIP1 lit1-tk-luc reporter, luminescence; % of 3 µM dafachronic acid response | hit rate 1% among 370,000;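 active = activation above the mean over all tested compounds plus 3 SD, cut at about 0.9% in these data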
# DAX1 inh-1: DAX1 (NR0B1) inhibition, primary screen | HEK293T StAR-luciferase reporter, SF-1/DAX-1 repression relief | inhibition, % at 6.8 µM | hit rate 1.1% among 370,000 | AID 652010;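 active = inhibition above the mean over all tested compounds plus 3 SD, cut at about 3.6% in these data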;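 note: higher inhibition means more luminescence from relief of DAX-1 repression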
# hgDAF-12 ag: hgDAF-12 agonism, primary luciferase screen. HEK293 GAL4-hgDAF12 UAS-luciferase reporter, agonist luminescence; normalized to butyrate control. activation, % at 6.8 µM. hit rate 1.8% among 370,000;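 active = activation above a cutoff set at the mean of all screened compounds plus 3 SD, cut at about 10% in these data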
# DAX1 inh-2: NR0B1 (DAX1) inhibition; P51843; HEK293 Gal4-DAX1 luciferase reporter, luminescence; inhibition, % at 6.75 µM; hit rate 0.99% among 340,000;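 active = inhibition above the mean over all tested compounds plus 3 SD, cut at about 4.2% in these data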;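 note: inhibition shows as a rise in luminescence from relieved DAX1 repression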
# Target sequence (P51843 207-470 limits assumed): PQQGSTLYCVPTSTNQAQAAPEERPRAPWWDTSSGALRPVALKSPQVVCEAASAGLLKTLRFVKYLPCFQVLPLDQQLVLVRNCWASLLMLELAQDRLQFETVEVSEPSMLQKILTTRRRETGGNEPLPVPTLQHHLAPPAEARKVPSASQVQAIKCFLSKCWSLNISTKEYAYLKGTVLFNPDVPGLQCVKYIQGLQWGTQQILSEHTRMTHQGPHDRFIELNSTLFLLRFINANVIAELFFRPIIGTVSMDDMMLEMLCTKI
# Hits are given with their value; n = inactive; x = no result shown. An excerpt weighted towards active compounds, which were near 4.1% of everything screened.
SMILES,hcDAF-12 act,ssDAF-12 act,DAX1 inh-1,hgDAF-12 ag,DAX1 inh-2
NC(=O)C1CCN(CC(O)COc2ccc(-c3ccccc3)cc2)CC1 (stereo unspecified),n,n,n,n,5.6
O=C(NCc1ccc(F)cc1)c1cnc2sccn2c1=O,n,n,n,n,n
COc1ccc(C(=O)O/N=C(\N)c2ccccn2)cc1,n,n,n,n,n
CN(C)c1cccc(/C=C2\CC3(OC(=O)c4ccc(Cl)cc4)CCCN2C3)c1 (stereo unspecified),n,n,n,n,x
CN(C(=O)c1cc(C(=O)N(C)c2ccccc2)cc([N+](=O)[O-])c1)c1ccccc1,n,n,n,n,4.3
CC[C@@]1(c2ccc(C)cc2)C(=O)N(C(=O)OC(C)C)N1C(=O)OC(C)C,n,n,n,n,x
O=C(Cc1sc(Nc2ccccc2)nc1-c1ccccc1)NCc1ccccn1,6.0,n,n,11,n
C=CCN1[C@@H](C)[C@H](c2ccccc2)Oc2cccc(NCC(C)C)c2S1(=O)=O,n,n,n,n,x
c1ccc(Cc2c(-c3ccccc3)nc3c4ccccc4ccn23)cc1,n,0.9,n,n,n
COC(=O)c1ccc(NC(=O)Nc2ccccc2F)cc1,n,n,n,12,n
COc1ccc(Cc2nc(-c3ccccc3)no2)cc1,n,n,n,12.8,n
CCCC(=O)N1CCC(C(=O)NC2CCCc3ccccc32)CC1 (stereo unspecified),n,n,n,n,x
c1csc(-c2nc3ccccc3s2)c1,n,n,n,n,4.6
CCCOc1cccc(C(=O)Nc2cccc(NC(=O)c3ccco3)c2)c1,n,n,n,n,n
O=C(Nc1nnc(-c2ccco2)o1)C1CC1,6.4,n,n,n,n
O=C(Nc1ccc(NC(=O)c2ccccc2O)cc1)Nc1ccc(F)cc1F,n,1.6,n,n,n
O=C(Nc1ccc(Br)c(C(F)(F)F)c1)[C@@H]1CC=C[C@@H]2CCN(CC3CC3)C(=O)[C@@H]21,n,n,x,n,x
Cc1cc(=O)[nH]c(SCc2cccc3cccnc23)n1,n,n,n,n,5.2
O=C(COc1ccccc1)NCC(=O)N/N=C/c1ccc(O)cc1O,n,n,n,n,7.1
CC1=CCC(C(=O)O)C(C(=O)Nc2cccnc2)C1 (stereo unspecified),n,1.7,n,n,n
Cc1ccc(-n2c(SCC(=O)Nc3ccc(S(=O)(=O)Nc4cc(C)nc(C)n4)cc3)nnc2-c2cccs2)cc1,n,n,n,n,x
O=C(NCc1ccccn1)Nc1ccc(Cl)cc1Cl,n,n,n,n,n
C[C@H](O)[C@@H]1CN2CCc3c([nH]c4cccc(-c5ccccc5)c34)[C@@H]2C[C@@H]1N(C)C(=O)c1ccco1,n,n,n,n,x
Brc1cccc(CN2CCN(c3ncc(Cc4ccccc4)cn3)CC2)n1,n,n,n,n,x
CCN1CC=C2C(C#N)=C(N)C(C#N)(C#N)C(CCc3ccccc3)C2C1 (stereo unspecified),n,1.0,n,n,n
SMILES,hcDAF-12 act,ssDAF-12 act,DAX1 inh-1,hgDAF-12 ag,DAX1 inh-2
COC(=O)c1ccc2c(C3(c4c[nH]c5ccccc45)CCN(C(=O)OC(C)(C)C)CC3)c[nH]c2c1,n,n,n,n,x
Cc1ccc(-n2c(Cc3cccs3)nnc2SCC(=O)Nc2ccccc2-c2ccccc2)cc1,n,n,n,n,x
Cc1ccc(C(=O)OCC(=O)Nc2cc(C(C)(C)C)no2)c(C)c1,n,n,3.6,n,n
O=C(Nc1ccccc1)Nc1cccn(Cc2c(F)cccc2Cl)c1=O,n,n,n,11,n
CN(c1ccc(C(=O)N2CCN(Cc3ccccc3)CC2)cc1)S(=O)(=O)c1ccccc1,n,n,n,n,n
CC1=NN(C(=O)CCc2ccc3c(c2)OCO3)C(O)(C(F)(F)F)C1 (stereo unspecified),n,9.7,n,n,n
Cc1cc(Br)cn2c(Cc3ccccc3C(F)(F)F)c(-c3ccco3)nc12,n,n,n,n,x
O=[N+]([O-])c1cccc(-n2nnnc2CNCc2ccccc2)c1,n,n,n,n,5.7
Clc1ccc(NC2(c3nnnn3C3CCCCC3)CCCCC2)cc1,n,n,n,n,4.7
CN1CCN(CC(O)COc2ccccc2)CC1 (stereo unspecified),n,n,n,13,n
O=C(Cc1ccccc1Cl)Nc1nc2ccccc2[nH]1,6.0,n,n,n,n
Cc1ccccc1CC(=O)N1CCC(n2nnc3ncccc32)CC1,n,n,n,n,x
O=C(O)c1cccc([N+](=O)[O-])c1C(=O)Nc1ccc2ccccc2c1,6.5,1.8,n,n,n
CCOC(=O)COc1ccccc1C1Nc2ccccc2C(=O)N1c1cccc(Cl)c1 (stereo unspecified),n,n,n,12.0,n
Cc1cccc(C(=O)Nc2ccc3c(c2)ncn3C)c1,n,n,n,11.2,n
CCc1ccccc1Nc1nc(-c2cccnc2)cs1,n,n,n,n,n
COc1cc2ccccc2cc1C(=O)Nc1ccc(O)cc1,n,1.4,n,n,4.4
Cc1cc(Nc2ccc(F)cc2F)n2nc(C)nc2n1,n,n,n,n,4.9
COC(=O)[C@]12C[C@H](CC(=O)NCC34CC5CC(CC(C5)C3)C4)C(=O)N(CCc3ccc(OC)c(OC)c3)C1=C[C@H](C1CCCC1)O[C@@H]2C,n,n,n,n,x
O=C(Nc1nc2ccccc2s1)c1ccccc1[N+](=O)[O-],n,1.2,n,n,n
C=CCN1C(=O)[C@H](CC(=O)N2CCSCC2)[C@@]2(C(=O)OCC)CCCC=C12,n,n,n,n,x
CN1CCN(c2ccccc2NC(=S)NC(=O)c2cc3ccccc3o2)CC1,n,n,n,n,n
Nc1c(C(=O)Nc2cccc(C(=O)O)c2)sc2nc3c(cc12)CCCC3,n,n,n,11.1,n
CCCCCCCCN1C(=O)[C@@H](CC(=O)NCCCOC)C[C@@]2(C(=O)OC)C1=C[C@H](C1CCCC1)O[C@@H]2C,n,n,n,n,x
Cc1cccc(C)c1NC(=O)C1(C)CCC(=O)N1CCCn1ccnc1 (stereo unspecified),n,n,n,n,x
SMILES,hcDAF-12 act,ssDAF-12 act,DAX1 inh-1,hgDAF-12 ag,DAX1 inh-2
O=C(Cn1cnc2ccccc2c1=O)c1ccc2c(c1)OCCO2,n,n,n,11.4,n
CCOC(=O)c1cccc(NC(=O)c2ccc(NC(=O)c3ccco3)cc2)c1,n,n,n,n,n
CC1(C)CC2CC(C)(CN2C(=O)c2ccc([N+](=O)[O-])cc2[N+](=O)[O-])C1 (stereo unspecified),n,n,n,n,6.7
CN1Cc2nnn(Cc3ccccc3)c2-c2cc(F)ccc2S1(=O)=O,n,n,n,n,x
CC(C)C[C@@H]1COc2cc(Br)ccc2S(=O)(=O)N1Cc1cn(Cc2ccc(F)cc2)nn1,n,n,n,n,x
COc1ccccc1-c1cc(C(=O)N2CCCC2)no1,6.5,n,n,n,n
COc1ccc(-c2nnc(SCC(=O)NC3CC3)o2)c(OC)c1,n,n,4.3,n,n
CCCCCN1CCCCC(NC(=O)c2ccccc2C)C1=O (stereo unspecified),n,n,n,n,x
CCOC(=O)c1ccc(NC(=O)c2ccccc2[N+](=O)[O-])cc1,n,n,n,n,n
CCc1c(Cc2cccc(F)c2)ncn1CCc1ccccc1OC,n,n,n,n,x
O=[N+]([O-])c1ccccc1Nc1nc(-c2cccnc2)cs1,5.6,n,n,n,n
CC(C)CNS(=O)(=O)/C=C/c1cc2c(cc1CNC(=O)OC(C)(C)C)OCO2,n,n,n,n,x
